Screens deposited in PubChem BioAssay by National Center for Advancing Translational Sciences (NCATS).
The list is not random: actives were taken first. Their share in the collection is about 5.8%.
KB-V1 MDR tox = kills drug-selected multidrug resistant KB-V1 cells | KB-V1 MDR cells viability, CellTiter-Glo, 72 h | Potency, µM (titrated, usually from 46.1 µM), usual class: cytotoxic | 400,000 tested, 3.4% active | AID 1347076; note: nearly all actives have a fitted effect of over 60% in size
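Cytotoxicity via CellTiter-Glo luminescence after 72 h compound exposure at 37 degrees C. Cells: drug-selected KB-V1 line, DMEM phenol-red free plus 10% FBS. Compounds tested at multiple concentrations; normalized data fitted to concentration-effect curves.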
MCF10A rerep = DNA re-replication induction in MCF 10a cells. MCF 10A DNA re-replication, Hoechst nuclear intensity, 48 h. Potency, µM (doses to about 46.1 µM), most hits filed as activators. 350,000 tested, 2.9% active; note: nearly all actives have a fitted effect of over 50% in size
PINK1 expr mod = modulators of PINK1 expression; PINK1 immunofluorescence, high-content cytometry, 24 h; 410,000 tested, 0.2% active; AID 624263; Potency, µM (doses to about 76.6 µM), usual class: activators; active = well fitted activation curve with a large enough effect; inconclusive = small, poorly fitted or top-dose-only effect; cell line not stated here; note: nearly all actives have a fitted effect of over 65% in size
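PINK1 protein level read as immunofluorescence by microplate cytometer in a fixed, stained stable cell line after 24 h exposure to five compound concentrations, with CCCP as control.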
ALOX12 inh = inhibitors of human 12S-lipoxygenase ALOX12 | Potency, µM (titrated, usually from 108 µM), hits mostly inhibitors | purified 12hLO, xylenol orange hydroperoxide absorbance | AID 1671190 | P18054 | 580,000 tested, 1.1% active
Target sequence (P18054 whole entry, looked up): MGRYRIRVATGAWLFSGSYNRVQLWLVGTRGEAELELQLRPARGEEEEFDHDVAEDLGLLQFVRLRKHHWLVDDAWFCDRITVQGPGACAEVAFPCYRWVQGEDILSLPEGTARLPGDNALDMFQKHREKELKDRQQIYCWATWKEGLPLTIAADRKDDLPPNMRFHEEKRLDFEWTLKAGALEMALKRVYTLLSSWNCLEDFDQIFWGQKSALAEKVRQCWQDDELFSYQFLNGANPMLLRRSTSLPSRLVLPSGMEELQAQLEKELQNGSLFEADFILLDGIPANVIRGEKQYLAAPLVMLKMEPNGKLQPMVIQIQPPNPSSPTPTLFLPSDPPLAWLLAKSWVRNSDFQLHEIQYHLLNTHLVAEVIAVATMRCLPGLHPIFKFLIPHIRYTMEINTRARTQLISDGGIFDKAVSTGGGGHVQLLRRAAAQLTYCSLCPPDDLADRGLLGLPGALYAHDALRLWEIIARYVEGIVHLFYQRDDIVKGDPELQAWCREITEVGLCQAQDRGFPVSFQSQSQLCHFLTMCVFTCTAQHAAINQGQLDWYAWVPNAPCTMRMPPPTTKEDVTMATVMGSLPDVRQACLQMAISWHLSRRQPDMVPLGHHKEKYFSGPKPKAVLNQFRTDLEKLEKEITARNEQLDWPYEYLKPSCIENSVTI
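Purified human 12hLO (150 nM final) in 25 mM Hepes, 0.01% Triton X-100, pH 7.0 was preincubated 15 min at room temperature with compound. Then 40 uM arachidonic acid was added, 30 min. Hydroperoxide was read by Fe-XO absorbance ratio 573/405 nm.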
KB-3-1 tox = KB-3-1 parental cell cytotoxicity | KB-3-1 viability, CellTiter-Glo ATP luminescence, 72 h | AID 1347075 | 400,000 tested, 1.4% active | Potency, µM (doses to about 46.1 µM), hits mostly cytotoxic; note: nearly all actives have a fitted effect of over 60% in size
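Cytotoxicity in the drug-sensitive parental line KB-3-1 was scored as loss of CellTiter-Glo luminescence following 72 h incubation with compound. Values come from curve fitting of normalized concentration-response data.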
SW480 rerep = induces DNA re-replication in SW480 colon adenocarcinoma cells; 340,000 tested, 1.8% active; Potency, µM (highest dose often 46.1 µM), hits mostly activators; AID 624297; SW480 DNA re-replication, Hoechst DNA content imaging, 48 h; note: nearly all actives have a fitted effect of over 55% in size
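Image-based read-out: total Hoechst fluorescence of nuclei (405 nm excitation, 500-530 nm emission), with hits raising the fraction of high-intensity nuclei. SW480 colon cells incubated 48 hr with compounds at 37 C.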
Numbers stand for hits; – = inactive; ? = inconclusive; · = no result shown; ! = a repeat was not active; [ ] = remark or other dose. Unless noted, calls come from the whole dose curve; as a rule, active = well fitted curve in the direction sought with a large enough effect; inconclusive = small, poorly fitted or top-dose-only effect, or another doubt; inactive = no such curve, though single readings can be large; an effect the other way counts as inactive or inconclusive.

SMILES	KB-V1 MDR tox	MCF10A rerep	PINK1 expr mod	ALOX12 inh	KB-3-1 tox	SW480 rerep
Cc1ccc(C)c(S(=O)(=O)N(C)c2ccc(OC(=O)CN3C(=O)NC4(CCCC4)C3=O)cc2)c1	–	–	–	–	–	–
Cc1ccc(C2CC(=O)N3CN(Cc4ccccc4)CSC3=C2C#N)cc1 (stereo unspecified)	·	·	·	5.62µM	·	·
O=C1CSC2(C(=O)N(Cc3ccccc3)c3ccccc32)N1c1ccc(Cl)cc1 (stereo unspecified)	–	·	–	–	?	·
Cc1c(C(=O)C(F)(F)F)c2ccccc2n1CCOc1ccccc1F	·	·	·	–	·	·
CCOc1ccc(OCCSc2nc3cc(S(=O)(=O)N(C)C)ccc3o2)cc1	·	·	·	–	·	·
CSCCC(NC(=O)C1CCC(C)CC1)C(=O)N1CCN(c2ccccn2)CC1 (stereo unspecified)	?	–	–	–	–	–
COc1ccc(OC)c(C2=NOC(C(=O)Nc3cccnc3)C2)c1 (stereo unspecified)	23.1µM	–	–	–	–	–
O=C(O)c1cc(O)c2ccccc2c1O	·	·	·	70.8µM	·	·
CC(=O)Nc1cccc(-c2ccnc3c2CC(C)(C(=O)NCc2cccc(Cl)c2)O3)c1 (stereo unspecified)	?	·	–	–	14.6µM	·
Cc1nc(-c2ccccc2Cl)sc1C(=O)N[C@H](CC(C)C)C(=O)O	·	·	·	–	·	·
CN(Cc1ccccc1)C(=O)c1[nH]cnc1C(=O)Nc1ccc(Br)cc1F	?	·	–	–	16.4µM	·
CCCc1nc2c(s1)CCc1onc(-c3ccc(Cl)cc3)c1-2	–	?	–	–	–	–
COc1ccc(/C=N/NC(=O)C(=O)/C=C2\NC3(CCCC3)Cc3ccccc32)cc1	?	–	–	–	–	–
Cc1cccc(C)c1-n1nnnc1Sc1nnnn1-c1ccccc1	·	·	·	–	·	·
Cc1ccc(S(=O)(=O)/N=C(/Nc2nc(C)cs2)c2ccccc2)cc1	–	–	–	?	–	–
CCOc1ccc(OCC)c(NC(=O)CSc2nc3c(c(=O)n(C)c(=O)n3C)n2C(C)C)c1	18.4µM	–	–	–	?	–
O=C(Nc1ccc(Cl)cc1)N1CCC2(C1)C(=O)N(CCc1ccccc1)c1ccccc12 (stereo unspecified)	·	·	·	–	·	·
Cc1cccc(C)c1NC(=O)CNC(=O)c1cc2cc(Cl)ccc2nc1C	·	·	·	–	·	·
COc1ccccc1NC(=O)CSCC(N)=O	–	–	–	–	–	–
Cc1ccc(N(C)S(=O)(=O)c2cc(-c3cnc(C4CC4)o3)ccc2C)cc1	–	23.1µM	–	–	?	–
CCOc1ccccc1OCC(=O)Nc1ccc(S(=O)(=O)Nc2nc(C)cc(C)n2)cc1	18.4µM	–	–	–	–	–
N#C/C(=C/c1ccc(Sc2nc3ccccc3[nH]2)o1)c1ccccc1F	3.66µM	–	?	–	–	?
CCOc1ccccc1CN1CC[C@H](c2n[nH]c(C)n2)[C@H](NC(=O)C2CC2)C1	·	·	·	–	·	·
COc1ccc(C)cc1NC(=O)CNC(=O)CNc1ccc(F)c(NC(C)=O)c1	·	·	·	–	·	·
Cc1ccc(S(=O)(=O)N2CCC3(CC2)SCC(=O)N3Cc2ccco2)cc1	·	·	·	14µM	·	·
SMILES	KB-V1 MDR tox	MCF10A rerep	PINK1 expr mod	ALOX12 inh	KB-3-1 tox	SW480 rerep
CCOc1ccccc1N1CSC2=C(C#N)C(c3c(OC)ccc4ccccc34)CC(=O)N2C1 (stereo unspecified)	–	–	–	3.16µM	–	?
Cc1ccc(C)c(N2CCN(C(=O)c3ccc4nc(-c5ccco5)c(-c5ccco5)nc4c3)CC2)c1	?	?	–	?	18µM	18µM
CN1C(=O)C(O)(C2COC(C)(C)CC2=O)c2cc(Br)ccc21 (stereo unspecified)	?	?	–	–	20.6µM	?
COc1ccc2cc3cc(C(=O)NC(C)C)oc3nc2c1	2.31µM	–	–	–	–	–
CN1CCN(c2ncc3nc(-c4cc(F)cc(F)c4)c(=O)n(Cc4cccs4)c3n2)CC1	·	·	–	18µM	·	·
CCCSc1nc2c(c(=O)[nH]1)C(c1ccncc1)C(C(=O)OC)=C(C)N2 (stereo unspecified)	·	·	·	–	·	·
Cc1[nH]c2ccc(F)cc2c1CC(=O)NCC(F)(F)F	·	·	·	–	·	·
Cc1ccc(SC(C)C(=O)Nc2c(C)cccc2C)cc1 (stereo unspecified)	·	·	·	–	·	·
CCC1=Nc2cc(C(=O)NCCc3ccccc3)ccc2Sc2ccc(Cl)cc21	–	·	–	?	10µM	·
N#Cc1c(N)n(-c2cccc(Cl)c2)c2nc3ccccc3nc12	–	·	–	?	–	·
CC(C#N)(NC(=O)COc1ccccc1C(F)(F)F)C1CC1 (stereo unspecified)	·	·	·	–	·	·
CC(=O)C1=C(O)C(=O)N(c2ccc(Br)cc2)C1c1ccc(Br)cc1 (stereo unspecified)	–	–	–	7.9µM	–	–
O=C(CSc1nc(-c2ccccc2)nc2cc(=O)[nH]n12)Nc1ccccc1F	·	·	·	–	·	·
COc1ccc(-c2cc(C3CCN(C(=O)OC(C)(C)C)CC3)[nH]n2)cc1	13µM	–	–	–	?	–
COc1ccc(C(=O)/C=C2/C(=O)Nc3ccccc32)c(OC)c1	?	23.1µM	–	?	?	?
CCn1cc(C#N)c(=O)n(Cc2nc(-c3ccccc3Cl)no2)c1=O	·	·	·	–	·	·
Cc1cc(C(=O)NCCc2ccc(S(N)(=O)=O)cc2)no1	–	–	–	–	–	–
Cc1ccc(CNC(=O)Cc2c(C)c3c(O)cc(C)cc3oc2=O)cc1	·	·	·	–	·	·
COCCNC(=O)c1ccccc1NC(=O)Cc1ccccc1	–	–	–	–	–	–
CSC1=NC(C(Cl)(Cl)Cl)N=C(c2ccccc2)N1 (stereo unspecified)	5.8µM	?	–	–	3.3µM	?
Cc1ccc2[nH]ccc(=O)c2c1	–	–	–	–	–	–
CC(C)C[C@@H](CO)N(Cc1ccccc1)S(=O)(=O)N(Cc1ccccc1)[C@H](CO)CC(C)C	20.6µM!	?	–	·	?	–
O=C(OCC(=O)N1CCCc2ccccc21)c1ccccc1NS(=O)(=O)c1ccc(F)cc1	·	·	·	–	·	·
COc1ccc(NC(=O)c2cc([N+](=O)[O-])ccc2O)cc1	?	?	28µM	–	18µM	–
CN(Cc1ccc(F)cc1)C(=O)CNC(=O)c1ccc2c(c1)OCO2	–	–	–	–	–	–
CC(C)(C)NC(=S)NC(=O)C12CC3CCC(CC(C3)C1)C2	–	–	–	22µM	–	–
O=C(Cc1c(Sc2ccccc2)c2ccccc2n1Cc1ccccc1)NCCO	–	20.6µM	–	–	–	–
CCN1CCCC1CNCC(O)COc1ccc(C(C)(C)C)cc1C (stereo unspecified)	–	9.2µM	–	–	–	?
Cc1ccsc1/C=C/C1=Cc2c(sc(NC(=O)CSc3n[nH]c(N)n3)c2C#N)C(C)(C)C1	–	?	–	?	–	15µM
Cn1cnc([N+](=O)[O-])c1S(=O)(=O)Oc1cccc2ccccc12	?	5.8µM	–	–	?	6.5µM
